Data on five molecules can be found in PubChem BioAssay.

A short description of test [1]: Wnt pathway potentiators raising nuclear beta-catenin – imaging, WNT3A-conditioned medium, mouse C2C12, NPC library, primary screen (AID 1117326; in the data active = nuclear beta-catenin stimulation mostly above about 4.2%, no sharp cut-off; inactive = mostly below about 10%). The settings on record: stronger effect = higher value.
Test [2] in a line: stimulators of insulin release from INS-1E, primary screen, cell-based, 5 mM glucose, NPC library (AID 1117329;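 active = compound raises insulin release from rat beta cells at 5 mM glucose, no numeric limit stated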). Conditions: rat INS-1E insulin secretion, at 10 µM, stronger effect = higher value.
Test [3] is described as follows: growth inhibition of GSK3B-pretreated HCT116 cells – cell-based, CellTiter-Glo, 0.2 to 20 µM (AID 1117336;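 active = compounds lowering colon cancer cell viability after pretreatment blocking the GSK3B kinase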). The settings on record: HCT116 viability after GSK3B inhibitor, at 20 µM, stronger effect = higher value. (In general: ATP-based viability assays read luminescence as a measure of living cells.)
Test [4] in a line: inhibition of endothelial tube formation, primary screen, imaging, VEGF stimulated, CD31 staining, tube area, NPC library (AID 1117340;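 active = compound that reduces growth-factor-driven endothelial tube area in a mixed cell culture, no cutoff stated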). The settings on record: VEGF-stimulated ADSC/ECFC co-culture, at 10 µM, stronger effect = higher value.
A short description of test [5]: GLP1 release stimulators, primary, NCI-H716, NPC library (AID 1117341;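 active = compound raises GLP1 secretion from the human gut endocrine cells, with no numeric limit stated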). The settings on record: NCI-H716 cells, at 10 µM, stronger effect = higher value.
A short description of test [6]: HCT116 colon cancer cell growth inhibition, primary screen, CellTiter-Glo luminescence, NPC library (AID 1117342;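 active = compounds that lower survival of HCT116 colon cancer cells in the luminescence readout, no numeric limit stated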). Conditions: at 20 µM (top of the series).
The nature of test [7]: reduced SW480 viability measured with CellTiter-Glo, NPC library, primary (AID 1117343;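 active = compounds that lower viability of the colon cancer cells in the luminescence readout, with no numeric limit stated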). The settings on record: CellTiter-Glo luminescence; at 20 µM (top of the series) unless noted.
Test [8] is described as follows: NPC library primary testing for decreased DLD-1 cell viability via CellTiter-Glo (AID 1117346;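 active = compounds that lower survival of DLD-1 colon cancer cells in the luminescence readout, no cutoff given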). Conditions: DLD-1 viability, CellTiter-Glo luminescence; at 20 µM (top of the series).
Test [9] is described as follows: viability loss with induced miR-34 in A549 – imaging, A549 dox-inducible miR-34, nuclei and caspase counts, primary screen (AID 1347080). The settings on record: A549 miR-34 inducible, Hoechst nuclei count, 48 h.
Test [10] can be described thus: blockers of cellular phospholipid synthesis – cell-based, LOPAC library, screen 4, primary screen (AID 1347384; call rule not given here). Conditions: animal cells, phospholipid biosynthesis inhibition screen; at 10 µM.
Test [11] is described as follows: galactose survival enhancers in mitochondrial complex I cybrids – cell-based, galactose medium, ATP luminescence, primary screen (AID 1645843;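 active = z-score of at least 1.8 in each of two replicates, scored against plate mean and spread of sample wells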;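 also: positive z means more ATP and so rescue of galactose-driven cybrid death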). The settings on record: complex I mutant cybrid cells, 72 h, stronger effect = higher value.
A short description of test [12]: P. berghei load reduction in hepatocytes – cell-based, HepG2, luciferase luminescence, HepG2 viability, primary screen (AID 624349; in the data active = parasite load remaining mostly below about 12%, no sharp cut-off; inactive = mostly above about 10%;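 also: 100% = mean of DMSO negative control wells on the same plate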). The settings on record: P. berghei liver stage in HepG2, luciferase luminescence, concentration not given here; parasite load remaining: stronger effect = lower value; viability: measured here: HepG2 viability without parasites.
Test [13] in a line: MELAS cybrid and Rieske KO viability enhancers – cell-based, MELAS cybrids, Rieske KO mouse fibroblasts, CellTiter-Glo, primary screen (AID 1508586;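 active = mean z-score across replicates of 1.96 or higher in either the MELAS or the Rieske mutant cell line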;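 also: z relative to plate mean and SD of compound and empty wells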). The settings on record: low glucose.
[14] abbreviates: stronger effect = lower value, cell number ratio, induced over uninduced.
The mark [15] stands for this setting: measured here: relative caspase fold change +Dox/-Dox.
Where [16] appears, read: measured here: total cells with miR-34 induction, stronger effect = lower value.
Where [17] appears, read: measured here: total cells without miR-34 induction.
[18] abbreviates: MELAS cybrid survival, CellTiter-Glo 48 h, stronger effect = higher value.
The mark [19] stands for this setting: Rieske KO mouse fibroblast survival, CellTiter-Glo 72 h.

Several values for one entry are separate records, joined by “and”; a condition that tells them apart may be missing. Equal entries are not always repeated. Activity calls are given as the source filed them.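 The calls were made as follows, unless noted: active = compounds whose cell count with miR-34 switched on is under 0.7 times the count with it off; inactive = the rest.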

On to `O=C(O)CN(CCOCCOCCN(CC(=O)O)CC(=O)O)CC(=O)O`, for which the nuclear beta-catenin stimulation in test [1] (at 10 µM) is 0% (inactive); in test [1] (stimulation, at 2 µM) it was 0%. In addition, the insulin secretion stimulation in [2] was 1.45% (inactive). The viability decrease in [3] is 16.3% (inactive). In addition, in test [4], the tube area decrease was 6.4% (inactive). The GLP1 secretion stimulation in test [5] was 1.8% (inactive). For the same molecule, the inhibition of viability in [6] was 5.2% (inactive). For the same molecule, the viability decrease (inhibition) in test [7] was -13.8% (inactive); in test [8], 1.8% (inactive). In addition, the values for the fold change in test [9] (setting [14]) and in test [9] (setting [15]) were 0.942 (inactive) and 1.12, respectively. Also, the figures for the cell count in test [9] (setting [16]) and in test [9] (setting [17]) were 9820 and 10400, respectively. In addition, in test [10], the result was inactive. The z-score in [11] is 0.34 (inactive).
The term viability denotes a read-out of living cells in per cent, often relative to untreated cells. As for `CCCCc1ncc(/C=C(\Cc2cccs2)C(=O)O)n1Cc1ccc(C(=O)O)cc1`, the parasite load remaining in [12] is 50.8% (inactive). For the same molecule, the viability in test [12] was 110%. For the same molecule, the nuclear beta-catenin stimulation in test [1] (at 10 µM) is 0.4% (inactive); in [1] (stimulation, at 2 µM), 12.2%. Moreover, the insulin secretion stimulation in [2] is 2.05% (inactive). Also, in test [3], the viability decrease is 9.7% (inactive). The tube area decrease in test [4] is -11.7% (inactive). The GLP1 secretion stimulation in test [5] is -2.1% (inactive). Besides, in test [6], the inhibition of viability is 0% (inactive). Moreover, the viability decrease (inhibition) is -13.7% (inactive) in test [7] and -4.6% (inactive) in test [8]. In addition, the fold change in [9] (setting [14]) is 1.04 (inactive) and 0.815 (inactive); in test [9] (setting [15]), 0.751 and 0.591. Moreover, the cell count is 10200 and 8890 in test [9] (setting [16]); 9790 and 10900 in test [9] (setting [17]). Further, in test [10], the call was inactive. The z-score was 0.334 (inactive) in test [13] (setting [18]); -0.876 in [13] (setting [19]); 0.525 (inactive) and 0.34 (inactive) in [11].
As to `Nc1c(CC(=O)O)cccc1C(=O)c1ccccc1`, the nuclear beta-catenin stimulation in [1] (at 10 µM) was 0.8% (inactive); in test [1] (stimulation, at 2 µM) it was 0.5%. For the same molecule, the insulin secretion stimulation in [2] is -0.2% (inactive). Also, in test [3], the viability decrease is -2.3% (inactive). The tube area decrease in test [4] was -6.1% (inactive). Further, the GLP1 secretion stimulation in [5] is 2.5% (inactive). Besides, the inhibition of viability in [6] was 0.4% (inactive). Besides, the viability decrease (inhibition) in test [7] was 0.2% (inactive); in test [8], -11.2% (inactive). In addition, the fold change in [9] (setting [14]) is 0.914 (inactive); in [9] (setting [15]), 0.966. Moreover, the cell count in test [9] (setting [16]) was determined as 7840; in [9] (setting [17]), 8580. Also, the z-score in test [13] (setting [18]) is -0.237 (inactive); in [13] (setting [19]) it was -0.172.
Turning to `COc1cc(C=O)ccc1O`, the nuclear beta-catenin stimulation in test [1] (at 10 µM) was 1.6% (inactive); in test [1] (stimulation, at 2 µM), 0.8%. Also, the insulin secretion stimulation in test [2] was 0.7% (inactive). In test [3], the viability decrease was 1.37% (inactive). For the same molecule, in test [4], the tube area decrease was 1.2% (inactive). Moreover, in test [5], the GLP1 secretion stimulation is 0.6% (inactive). Moreover, the inhibition of viability in test [6] was -10.3% (inactive). The viability decrease (inhibition) in [7] was 49.1% (inactive); in test [8], 3.27% (inactive). Also, the values for the fold change in test [9] (setting [14]) and in test [9] (setting [15]) were 0.931 (inactive) and 0.545, respectively. Further, the values for the cell count in test [9] (setting [16]) and in [9] (setting [17]) were 7990 and 8590, respectively. In addition, the values for the z-score in test [13] (setting [18]) and in [13] (setting [19]) were -0.504 (inactive) and -0.136, respectively.
With `Nc1cc(=O)[nH]c(N)n1`, the nuclear beta-catenin stimulation was 1.3% (inactive) in test [1] (at 10 µM) and 1.3% in test [1] (stimulation, at 2 µM). For the same molecule, in [2], the insulin secretion stimulation was -1.5% (inactive). Also, in test [3], the viability decrease is 7.7% (inactive). Further, the tube area decrease in test [4] was -14.1% (inactive). In addition, the GLP1 secretion stimulation in [5] is -2.3% (inactive). Besides, in [6], the inhibition of viability is -16.3% (inactive). For the same molecule, the viability decrease (inhibition) is 71.1% (active) in [7] and 13.6% (inactive) in [8]. The fold change was 0.958 (inactive) in test [9] (setting [14]) and 1.28 in test [9] (setting [15]). Moreover, the cell count in test [9] (setting [16]) stood at 9880; in test [9] (setting [17]) it was 10300. For the same molecule, the molecule was called inactive in [10]. For the same molecule, the z-score in [11] was 0.355 (inactive).
